GPR151 ag: activators of human GPR151; activation, % at 11.2 µM; Q8TDV0; PathHunter beta-arrestin GPR151 cells, luminescence; AID 1508602; 1% of 650,000 active; in the data active = activation above about 4.9%
Target sequence (Q8TDV0 whole entry, looked up): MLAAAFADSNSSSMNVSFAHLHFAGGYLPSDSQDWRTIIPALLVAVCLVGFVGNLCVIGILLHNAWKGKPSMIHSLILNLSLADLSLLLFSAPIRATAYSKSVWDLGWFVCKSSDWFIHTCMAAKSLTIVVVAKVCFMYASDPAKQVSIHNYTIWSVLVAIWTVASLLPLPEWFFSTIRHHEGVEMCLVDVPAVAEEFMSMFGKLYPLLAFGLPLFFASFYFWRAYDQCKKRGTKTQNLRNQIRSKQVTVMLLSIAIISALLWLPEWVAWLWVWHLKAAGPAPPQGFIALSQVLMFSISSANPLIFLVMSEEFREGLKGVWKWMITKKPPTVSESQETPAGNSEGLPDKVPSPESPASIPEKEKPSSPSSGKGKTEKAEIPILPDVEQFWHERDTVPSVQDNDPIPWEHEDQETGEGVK
FBW7 act: activators of human E3 ligase FBW7. Q969H0. 0.13% of 650,000 active. AID 1259310. AlphaScreen FBW7–phospho-cyclin E peptide binding, activator screen. normalized activity (activation), % at 26.1 µM; in the data active = normalized activity above about 1.9%;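 note: purified mutant Fbw7 with reduced substrate affinity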
MITF primary: human MITF inhibition, primary screen; AlphaScreen MITF homodimerization, bead proximity signal; O75030; AID 1259374; inhibition, % at 2.6 µM; 0.91% of 650,000 active; in the data active = inhibition above about 50%
TEAD-YAP block: TEAD-YAP interaction inhibition; HEK-TIYL cells, TEAD-Gal4/YAP UAS-luciferase luminescence; inhibition, % at 9.12 µM; 1.4% of 640,000 active; AID 1259422; in the data active = inhibition above about 32%
Large screens that a line does not name were inactive; ! = not confirmed by another sample. A selection: hits, their analogues and other compounds. The true share with any hit is near 3.5%.

Cc1ccc(N2C(N)=C(C#N)C(c3ccc4c(c3)OCO4)C3=C2CC(C)(C)CC3=O)cc1 (configuration not stated)	TEAD-YAP block 41.8
CC1CCN(CCCNC(=O)c2ccc3c(c2)NC(=O)C(N2CCOCC2)S3)CC1 (configuration not stated)	none
Cc1cccc(OCCCC(=O)Nc2nc3ccccc3[nH]2)c1	TEAD-YAP block 71
CC1=C(C(=O)N2CCCCC2)C(c2cccc(F)c2)C2=C(CCCC2=O)N1 (configuration not stated)	none
Cc1nn(-c2ccccc2)c(Cl)c1C(=O)NCc1cccnc1	none
CCCc1ccc(-c2ccc(C(=O)Oc3ccccc3F)cc2)nc1	TEAD-YAP block 55
CCNc1nc(NC(C)(C)C)nc(SC(C(C)=O)C(C)=O)n1	TEAD-YAP block 42
Cc1nc(N=Nc2cc(S(=O)(=O)O)c3cc([N+](=O)[O-])cc(S(=O)(=O)O)c3c2)c(COP(=O)(O)O)c(C=O)c1O	MITF primary 77!
c1cn(-c2ccc(Nc3ncc4ccc(-c5cn[nH]c5)cc4n3)cc2)cn1	TEAD-YAP block 95.5
CN1C(C(=O)Nc2ccccn2)=C(O)c2sccc2S1(=O)=O	FBW7 act 2.0!
C=CCOc1ccc(C(=O)Nc2ccc(S(=O)(=O)N3CC(C)OC(C)C3)cc2)cc1 (configuration not stated)	TEAD-YAP block 39
Nc1ccc2nc(-c3ccc([N+](=O)[O-])cc3)[nH]c2c1	none
CCCC(=O)Nc1ccc(OC)c(Cl)c1	none
COc1ccccc1/C=C1\C(=O)ON=C1c1ccccc1	MITF primary 70.4
Cc1cc(Nc2ccc(N3CCOCC3)cc2)nc(Nc2ccccc2)n1	TEAD-YAP block 66
CCCCCn1nc(C)c(/C=N/Nc2ccccn2)c1C	none
COc1ccc2c(c1)nc(SCc1ccccc1)n2C	FBW7 act 2.0
N/C(=N\OC(=O)/C=C/c1ccccc1)c1cccnc1	none
COc1ccccc1C(=O)NC(=S)Nc1ccc(NC(C)=O)cc1	none
CC(=O)NC(c1ccc(C)cc1)c1cc(Cl)c2cccnc2c1O (configuration not stated)	none
O=C(CCSCCC(=O)NCc1ccc2c(c1)OCO2)NCc1ccc2c(c1)OCO2	none
COc1cc([N+](=O)[O-])cc([N+](=O)[O-])c1OCC(=O)N/N=C/c1cccc([N+](=O)[O-])c1O	none
COc1cc(C2C(C(=O)OC(C)C)=C(C)NC3=C2C(=O)CC(c2cccs2)C3)cc([N+](=O)[O-])c1O (configuration not stated)	none
CN(C)c1ccc(/C=C2\N=C(c3ccccc3F)N(c3ccc(O)cc3)C2=O)cc1	TEAD-YAP block 59.5
COc1cc(C(=O)Nc2ccc(C)c(C)c2)cc(OC)c1OC	none
CCOC(=O)c1nc(-c2ccccc2)oc1C(F)(F)F	none
Cc1ccc(Sc2cc(C(=O)NC3CCC(C)CC3)c3ccccc3n2)cc1 (configuration not stated)	none
COCCn1c(C)cc(C(=O)CSc2ccc(Cl)cc2)c1C	TEAD-YAP block 88
Oc1ccc(CCNc2nc(Nc3nccc4ccccc34)nc3c2ncn3-c2ccsc2)cc1	TEAD-YAP block 66
O=c1c(O)c(-c2cc(O)c(O)c(O)c2)oc2cc(O)ccc12	MITF primary 78.4
Nc1ccc2nc3c(c(Cl)c2c1)CCCC3	TEAD-YAP block 33
CCc1cc2c(=O)c(-c3ccc4c(c3)OCCO4)coc2cc1OCC(=O)O	TEAD-YAP block 87
O=[N+]([O-])c1ccc(N2CCN(c3ccc([N+](=O)[O-])c4cccnc34)CC2)cc1	FBW7 act 2.3
COc1ccc2ccccc2c1/C=C/[N+](=O)[O-]	TEAD-YAP block 49
CC(C)n1cnc2c(NCc3nc4ccccc4[nH]3)nc(Nc3cnccn3)nc21	TEAD-YAP block 77.6
CC1=NN(c2nc(-c3ccc(C)cc3)cs2)C(=O)C1C(c1ccccc1)C(C#N)C(N)=O (configuration not stated)	TEAD-YAP block 75
COc1ccc(CN[C@H]2C[C@H]3C(=O)N[C@H](C)C(=O)N3C2)cc1Cn1cccn1	none
Cc1cc2c(cc1C)CN(c1cccc(C(=O)NN)c1)C2	TEAD-YAP block 38.4
CC1=C(C(=O)OCCOc2ccccc2)C(c2ccccc2[N+](=O)[O-])C2=C(CCCC2=O)N1 (configuration not stated)	TEAD-YAP block 34.5
Cc1ccc(Nc2c(Cl)c(Cl)nc(Cl)c2C(F)(F)F)cc1	TEAD-YAP block 67
COc1ccccc1C1C(C#N)=C(N)OC2=C1C(=O)CC(c1ccccc1)C2 (configuration not stated)	none
O=C(NCc1ccccc1F)c1ccco1	none
O=C(Nc1cc(C(F)(F)F)cc(C(F)(F)F)c1)c1ccc([N+](=O)[O-])o1	TEAD-YAP block 59
CC(=O)CC(=O)Nc1cccc(Cl)c1	none
CN(C1=C(N2CCOCC2)C(=O)c2ccccc2C1=O)c1ccccc1	MITF primary 51
COc1cc(/C=N\NC(=O)COc2cc(C)ccc2C(C)C)cc(OC)c1O	TEAD-YAP block 36.4
O=C(Nc1cnn(C23CC4CC(CC(C4)C2)C3)c1)c1cnn2cccnc12	TEAD-YAP block 58
CCc1nn(C(CC)C(=O)NC2CCCC2)c(=O)c2cc3occc3n12 (configuration not stated)	none
CC(C)CCN1CCc2nnc(C(C)NC(=O)CCc3ccccc3)n2CC1 (configuration not stated)	none
CCN(CC)c1ccc(/C=N/Nc2ncnc3nc[nH]c23)cc1	TEAD-YAP block 76
Cc1cnc(Nc2nc3ccccc3n2C)nc1Nc1ccc(N2CCOCC2)cc1	none
CCCNc1nc(SC)nc2c1cnn2CCNC(=O)c1ccc(OC)cc1OC	TEAD-YAP block 36
Fc1ccccc1-c1cnn2c(N3CCOCC3)ccnc12	TEAD-YAP block 64
OC(CNc1ccc(Br)cc1F)Cn1nnnc1-c1ccccc1 (configuration not stated)	none
NC(=O)CN1CCCC1=Nc1ccccc1	none
CC(=O)c1cccc(NC(=O)c2cccc([N+](=O)[O-])c2C)c1	none
CCCNC(=O)CN(C)CC(=O)c1c(N)n(CCC)c(=O)[nH]c1=O	none
Nc1cccc(-c2nc(NCCO)c3ncn(-c4ccsc4)c3n2)c1	TEAD-YAP block 63
CC(C)N1CCC(=NNC(=O)c2cc(O)c(O)c(O)c2)CC1	MITF primary 85
c1ccc(-n2cnc3c(NC4CC4)nc(Nc4cccnc4)nc32)cc1	TEAD-YAP block 42
COC(=O)CCCC[C@H]1SC[C@H]2NC(=O)N[C@H]21	none
Clc1ccccc1N1CCN(Cc2ccc(Br)o2)CC1	none
N#Cc1ccc(Oc2ccc(N3C(=O)c4ccc(Oc5ccc(C(=O)O)cc5)cc4C3=O)cc2)cc1	none
O=c1/c(=C\c2ccc(O)cc2)sc2nc3ccccc3n12	FBW7 act 2.0, TEAD-YAP block 73
Nc1nc(NCc2cccc(C(F)(F)F)c2)cc(-c2csc3ccccc23)n1	TEAD-YAP block 53
CC(C)c1ccc(OCC(=O)Nc2nccs2)cc1	TEAD-YAP block 81
O=C(COC(=O)c1cc(F)c(F)cc1Cl)Nc1ccc(F)cc1	none
O=C1CCCN1c1cccc([N+](=O)[O-])c1	none
c1ccc2[nH]c(CNc3nc(N4CCC(N5CCOCC5)CC4)nc4c3ncn4-c3ccsc3)nc2c1	TEAD-YAP block 54.1
